Records with an inconclusive call do not appear. The source made the active and inactive calls. The calls were made as follows: active = hit-call score of the fitted dose curve at least 0.9, where 1 is the maximum; inconclusive = response in the unintended direction; inactive = score below 0.9.

The test relates to frog Estrogen Receptor (ER1), gene 398734. Description: ATG_frER1_EcoTox2: Attagene TRANS-FACTORIAL EcoTox-2 HepG2 Assay for frog Estrogen Receptor (ER1). How it is done: ATG_EcoTox2 is a cell-based, multiplexed assay created by modifying the existing Attagene TRANS-FACTORIAL system to include a panel of nuclear receptors from some or all the following species: human (Homo sapiens), african clawed frog (Xenopus laevis), rainbow trout (Oncorhynchus mykiss), japanese medaka (Oryzias latipes), and zebrafish (Danio rerio). The ECOTOX2-FACTORIAL format uses HepG2, a human liver cell line, with measurements taken at 24 hours after chemical dosing in a 24-well plate. ATG_frER1_EcoTox2 is one of 29 assay components calculated in the ATG_EcoTox2 assay. It is designed to make measurements of mRNA induction, a form of inducible reporter, as detected with fluorescence intensity signals by Reverse transcription polymerase chain reaction (RT-PCR) and Capillary electrophoresis technology.The assay endpoint ATG_frER1_EcoTox2 was analyzed in the positive analysis fitting direction relative to DMSO as the negative control and baseline of activity. Using a type of inducible reporter, measures of mRNA for gain-of-signal activity can be used to understand the reporter gene at the transcription factor-level as they relate to the gene ER. Furthermore, this assay endpoint can be referred to as a primary readout, because this assay has produced multiple assay endpoints where this one serves a reporter gene function. To generalize the intended target to other relatable targets, this assay endpoint is annotated to the nuclear receptor intended target family, where the subfamily is steroidal.
Human liver HepG2 cells are transiently transfected with multiple reporter transcription units (MRTUs) in 6-well plates using FuGene 6 reagent (Roche; 3 ml FuGene/1 mg DNA). The MRTU constructs are regulated by a cis-regulating element (promoter). Each RTU expresses a GAL4-UAS that regulates the transcription of a nearby target reporter gene sequence. A major difference between the CIS and TRANS system is that in CIS activities of endogenous TFs are measured, whereas the TRANS assay evaluates changes in activities of exogenous, chimeric NR-Gal4 proteins. […] At the end of 24 hour incubation, total RNA was isolated using TriZol reagent (Invitrogen). The isolated RNA is then reverse-transcribed using oligo(dT) primer and Mo-MLV reverse transcriptase (Invitrogen) with DNAse I (Ambion) treatment for 30 min. The one-tenth of the produced cDNA was amplified by PCR using Taq DNA polymerase (Invitrogen) and two reporter sequence-specific primers. The PCR products were fluorescently labeled by primer extension with 6-arboxyfluorescein (6-FAM) 5'-labeled reporter sequence-specific primer (2 min at 95 C, 20 s at 68 C and 10 min at 72 C) and these products were digested with 5U of HpaI (New England Biolabs) for 2h at 37 C. The fragments were purified using Qiaquick PCR columns (Qiagen), analyzed on an ABI 3130xL genetic analyzer (Applied Biosystems) with peak positions identified by using a set of X-rhodamine (ROX)-labeled MapMarker1000 molecular weight standards (BioVentures). The raw capillary electrophoresis data was processed using Attagraph software (Attagene).
As to `CC(C)(Oc1ccc(CCNC(=O)c2ccc(Cl)cc2)cc1)C(=O)O`, the result was inactive. The same measure, in the same setting: with `C[C@@H]1C[C@H]2[C@@H]3CCC4=CC(=O)C=C[C@]4(C)[C@@]3(F)[C@@H](O)C[C@]2(C)[C@@]1(O)C(=O)COP(=O)(O)O` the entry was “inactive”; with `CC(c1cc2ccccc2s1)N(O)C(N)=O` (stereo not given), “inactive”; with `Cc1ccc(C)c(OCCCC(C)(C)C(=O)O)c1`, “inactive”. Regarding `C=C(c1ccc(C(=O)O)cc1)c1cc2c(cc1C)C(C)(C)CCC2(C)C`, the result was inactive. For the compound `Cc1cccc(Nc2cc(Cl)nc(SCC(=O)O)n2)c1C`, the call was inactive.

Consider `CN(CCOc1ccc(CC2SC(=O)NC2=O)cc1)c1ccccn1` (stereo not given), for which the compound was classed as inactive. Consider `C[C@]12C=CC(=O)C=C1CC[C@@H]1[C@@H]2C(=O)C[C@@]2(C)[C@H]1CC[C@]2(O)C(=O)CO`, for which the AC50 – broadly, the midpoint of the concentration-response curve, whichever way the signal moves – was 50 µM (active). Take `Cc1c(C)c2c(c(C)c1O)CCC(C)(COc1ccc(CC3SC(=O)NC3=O)cc1)O2` (stereo not given): the call was inactive. Still for that read-out and setting: in the case of `CC(C)OC(=O)C(C)(C)Oc1ccc(C(=O)c2ccc(Cl)cc2)cc1` it was “inactive”.

Values taken from PubChem BioAssay AID2284369 (EPA ToxCast).
